Measurements taken from PubChem BioAssay (EPA / NIEHS).
Inconclusive results are not listed. Active and inactive are the calls of the source. Rule for the calls, unless noted: active = hit-call score of the fitted dose curve at least 0.9, where 1 is the maximum; inconclusive = response in the unintended direction; inactive = score below 0.9.

Legend:
[1] = read-out: sulfotransferase 2A1 (SULT2A1), SULT2A1 (gene 6822); assay: LTEA_HepaRG_SULT2A1: Life Technologies and Expression Analysis (LTEA) Assay for sulfotransferase 2A1 (SULT2A1) using HepaRG (AID 2283531; active = hit-call score of the fitted dose curve at least 0.9, where 1 is the maximum; inactive = score below 0.9); details: mRNA level, 48 h; actives raise or lower the signal
Procedure, shortened: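 Gene-expression endpoint in a human liver cell line: SULT2A1 mRNA change after 48 h chemical treatment, curves fitted in both directions relative to 0.5% DMSO vehicle. Concentrations spanned eight half-log steps from 100 uM.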

[2] = read-out: Transforming Growth Factor (TGFA), TGFA (gene 7039); assay: LTEA_HepaRG_TGFA: Life Technologies and Expression Analysis (LTEA) Assay for Transforming Growth Factor (TGFA) using HepaRG (AID 2283532; active = hit-call score of the fitted dose curve at least 0.9, where 1 is the maximum; inactive = score below 0.9); details: mRNA level, 48 h; actives raise or lower the signal
Procedure, shortened: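 HepaRG (human liver line), 48 h exposure, 8 conc. half-log down from 100 uM, 0.5% DMSO vehicle, duplicates; serum-free induction medium. TGFA mRNA by TaqMan qRT-PCR, ACTB/GAPDH/POLR2A normalization; gain/loss fit vs DMSO.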

[3] = read-out: Transforming Growth Factor (TGFB1), TGFB1 (gene 7040); assay: LTEA_HepaRG_TGFB1: Life Technologies and Expression Analysis (LTEA) Assay for Transforming Growth Factor (TGFB1) Transporter using HepaRG (AID 2283533; active = hit-call score of the fitted dose curve at least 0.9, where 1 is the maximum; inactive = score below 0.9); details: mRNA level, 48 h; actives raise or lower the signal
Procedure, shortened: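 Eight-point concentration-response (max 100 uM, half-log) in HepaRG under serum-free induction conditions, 48 h. TGFB1 mRNA by qRT-PCR, housekeeping-normalized.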

[4] = read-out: TIMP1, TIMP1 (gene 7076); assay: LTEA_HepaRG_TIMP1: Life Technologies and Expression Analysis (LTEA) Assay for TIMP1 using HepaRG (AID 2283534; active = hit-call score of the fitted dose curve at least 0.9, where 1 is the maximum; inactive = score below 0.9;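 for outcome: TaqMan qRT-PCR signal normalized to ACTB GAPDH and POLR2A housekeeping genes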); details: mRNA level, 48 h; actives raise or lower the signal
Procedure, shortened: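 TIMP1 induction or repression in HepaRG cells after 48 h chemical exposure (eight concentrations, highest 100 uM), assessed by normalized qRT-PCR with bidirectional fitting to DMSO controls.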

[5] = read-out: Tumor necrosis factor receptor 1 (TNFRSF1A), TNFRSF1A (gene 7132); assay: LTEA_HepaRG_TNFRSF1A: Life Technologies and Expression Analysis (LTEA) Assay for Tumor necrosis factor receptor 1 (TNFRSF1A) using HepaRG (AID 2283535; active = hit-call score of the fitted dose curve at least 0.9, where 1 is the maximum; inactive = score below 0.9); details: mRNA level, 48 h; actives raise or lower the signal
Procedure, shortened: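 Assay uses 48 h chemical treatment of differentiated HepaRG monolayers, tested in duplicate at eight concentrations from 100 uM downward in 0.5% DMSO. mRNA is normalized to ACTB, GAPDH and POLR2A, with induction or suppression fitted relative to vehicle.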

[6] = read-out: Thyroid Hormone Responsive (THRSP), THRSP (gene 7069); assay: LTEA_HepaRG_THRSP: Life Technologies and Expression Analysis (LTEA) Assay for Thyroid Hormone Responsive (THRSP) using HepaRG (AID 2283536; active = hit-call score of the fitted dose curve at least 0.9, where 1 is the maximum; inactive = score below 0.9); details: mRNA level, 48 h; actives raise or lower the signal
Procedure, shortened: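 mRNA induction or loss relative to 0.5% DMSO vehicle was fitted bidirectionally across an eight-point curve whose highest exposure was 100 uM. Human HepaRG liver cells received chemicals in duplicate over 48 h before RNA extraction.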

[7] = read-out: UDP glucuronosyltransferase (UGT1A1), UGT1A1 (gene 54658); assay: LTEA_HepaRG_UGT1A1: Life Technologies and Expression Analysis (LTEA) Assay for UDP glucuronosyltransferase (UGT1A1) using HepaRG (AID 2283538; active = hit-call score of the fitted dose curve at least 0.9, where 1 is the maximum; inactive = score below 0.9); details: mRNA level, 48 h; actives raise or lower the signal
Procedure, shortened: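 Differentiated human HepaRG cells in serum-free induction medium were exposed in duplicate for 48 h to eight half-log concentrations up to 100 uM in 0.5% DMSO. UGT1A1 mRNA was quantified by TaqMan qRT-PCR, normalized to ACTB, GAPDH and POLR2A, and fitted bidirectionally against DMSO.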

[8] = read-out: UDP glucuronosyltransferase (UGT1A6), UGT1A6 (gene 54578); assay: LTEA_HepaRG_UGT1A6: Life Technologies and Expression Analysis (LTEA) Assay for UDP glucuronosyltransferase (UGT1A6) using HepaRG (AID 2283539; active = hit-call score of the fitted dose curve at least 0.9, where 1 is the maximum; inactive = score below 0.9); details: mRNA level, 48 h; actives raise or lower the signal
Procedure, shortened: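 Measures mRNA change in HepaRG hepatic cells exposed 48 h to chemicals (eight-point, maximum 100 uM, 0.5% DMSO vehicle) in serum-free induction medium. Expression normalized to endogenous controls; DMSO served as negative control and baseline.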

[9] = read-out: X-box binding protein 1 (XBP1), XBP1 (gene 7494); assay: LTEA_HepaRG_XBP1: Life Technologies and Expression Analysis (LTEA) Assay for X-box binding protein 1 (XBP1) using HepaRG (AID 2283540; active = hit-call score of the fitted dose curve at least 0.9, where 1 is the maximum; inactive = score below 0.9); details: mRNA level, 48 h; actives raise or lower the signal
Procedure, shortened: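 Eight concentrations (half-log, highest 100 uM, 0.5% DMSO) tested in duplicate on HepaRG cells over 48 h in serum-free induction medium; qRT-PCR of XBP1 normalised to ACTB, GAPDH, POLR2A.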

[10] = LTEA_HepaRG_LDH_cytotoxicity: Cytotoxicity Assessment in the Life Technologies and Expression Analysis (LTEA) Assay (AID 2283563)
Procedure, shortened: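 Spent-medium LDH after 48 h chemical exposure of HepaRG cells in serum-free induction medium; eight concentrations, half-log dilutions from 100 uM, duplicate wells, fitted upward relative to 0.5% DMSO.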

[11] = molecular target: Cellular tumor antigen p53 (Homo sapiens) (UniProt P04637); assay: TOX21_p53_BLA_p2_ratio: Tox21 HCT-116 p53 Agonism Beta-lactamase Assay, Ratio, Phase 2 (AID 2283592)
Procedure, shortened: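 Human colon HCT116 cells with an inducible p53 beta-lactamase reporter are exposed to test chemicals for 16 h at 37C. Reporter induction is read as the 460/530 nm emission ratio after CCF4-AM loading, normalized to DMSO.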

[12] = molecular target: Cellular tumor antigen p53 (Homo sapiens) (UniProt P04637); assay: TOX21_p53_BLA_p3_ratio: Tox21 HCT-116 p53 Agonism Beta-lactamase Assay, Ratio, Phase 3 (AID 2283596)
Procedure, shortened: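 HCT116 p53-bla cells (4000/well) given compound in DMSO (217-fold dilution) after 5 h, incubated 16 h at 37C. CCF4-AM substrate 2 h at room temperature; 460/530 nm emission ratio, gain fitted against DMSO.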

[13] = molecular target: Cellular tumor antigen p53 (Homo sapiens) (UniProt P04637); assay: TOX21_p53_BLA_p5_ratio: Tox21 HCT-116 p53 Agonism Beta-lactamase Assay, Ratio, Phase 5 (AID 2283599)
Procedure, shortened: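 Beta-lactamase reporter ratio (blue 460 nm over green 530 nm, 405 nm excitation) after 2 h CCF4-AM loading, in HCT-116 cells exposed 16 h at 37 C to compounds pinned at 217-fold dilution. Increases relative to DMSO baseline scored.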

[14] = molecular target: Cellular tumor antigen p53 (Homo sapiens) (UniProt P04637); assay: TOX21_p53_BLA_p4_ratio: Tox21 HCT-116 p53 Agonism Beta-lactamase Assay, Ratio, Phase 4 (AID 2283601)
Procedure, shortened: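 Signal is the blue/green (460nm/530nm) ratio of cleaved versus uncleaved CCF4-AM substrate, read after 2 h substrate loading. Cells were HCT116 carrying the p53-responsive beta-lactamase reporter, dosed 16 h at 37C, 5% CO2; CellTiter-Glo measured in parallel.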

[15] = ATG_XTT_Cytotoxicity: Cytotoxicity Assessment in the Attagene TRANS-FACTORIAL HepG2 Assay (AID 2283584)
Procedure, shortened: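 24 h chemical exposure of reporter-transfected HepG2; XTT signal loss vs DMSO indicates cytotoxicity.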

[16] = TOX21_p53_BLA_p3_viability: Viability Assessment in the Tox21 HCT-116 p53 Agonism Beta-lactamase Assay, Phase 3 (AID 2283593);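 note: cells exposed to compound for 16 h before reading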
Procedure, shortened: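 Cellular ATP was quantified by CellTiter-Glo luminescence, read after 30 min at room temperature. Beforehand, HCT116 cells (4000/well) received compound 5 h post-seeding, 217-fold diluted from DMSO, then incubated 16 h at 37C.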

[17] = TOX21_p53_BLA_p4_viability: Viability Assessment in the Tox21 HCT-116 p53 Agonism Beta-lactamase Assay, Phase 4 (AID 2283597);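 note: hits lower the luminescence signal meaning cytotoxicity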
Procedure, shortened: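 Luminescent ATP readout (CellTiter-Glo, 30 min, room temperature) in the same wells as the p53 bla ratio. HCT116 cells were treated for 16 h at 37C with DMSO-dissolved compounds.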

[18] = TOX21_p53_BLA_p5_viability: Viability Assessment in the Tox21 HCT-116 p53 Agonism Beta-lactamase Assay, Phase 5 (AID 2283600)
Procedure, shortened: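 Seeded cells (4000/well) settle 5 h before compound addition. Plates then incubate 16 h at 37C, receive FRET substrate for 2 h, and finally CellTiter-Glo, with luminescence measured after a 30 min room-temperature incubation.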

[19] = TOX21_p53_BLA_p2_viability: Viability Assessment in the Tox21 HCT-116 p53 Agonism Beta-lactamase Assay, Phase 2 (AID 2283591);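 note: compound exposure lasted 16 h at 37 °C; actives lower the ATP signal meaning cytotoxicity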
Procedure, shortened: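 Cytotoxicity readout: CellTiter-Glo ATP luminescence, 30 min at room temperature, after the beta-lactamase read. Cells were HCT116 exposed 16 h at 37C to compounds pin-transferred at 217-fold dilution from DMSO stocks.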

[20] = read-out: Cellular tumor antigen p53 (Homo sapiens) (UniProt P04637); assay: LTEA_HepaRG_TP53: Life Technologies and Expression Analysis (LTEA) Assay for Tumor Protein P53 (TP53) using HepaRG (AID 2283537; active = hit-call score of the fitted dose curve at least 0.9, where 1 is the maximum; inactive = score below 0.9); details: mRNA level, 48 h; actives raise or lower the signal
Procedure, shortened: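 Differentiated HepaRG cells in serum-free induction medium exposed 48 h in duplicate to 8 half-log concentrations, top 100 uM, 0.5% DMSO. TP53 mRNA by TaqMan qRT-PCR (Fluidigm), normalized to ACTB, GAPDH, POLR2A; fitted bidirectionally versus DMSO.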

Cellular tumor antigen p53 (Homo sapiens), sequence (P04637 whole entry, looked up): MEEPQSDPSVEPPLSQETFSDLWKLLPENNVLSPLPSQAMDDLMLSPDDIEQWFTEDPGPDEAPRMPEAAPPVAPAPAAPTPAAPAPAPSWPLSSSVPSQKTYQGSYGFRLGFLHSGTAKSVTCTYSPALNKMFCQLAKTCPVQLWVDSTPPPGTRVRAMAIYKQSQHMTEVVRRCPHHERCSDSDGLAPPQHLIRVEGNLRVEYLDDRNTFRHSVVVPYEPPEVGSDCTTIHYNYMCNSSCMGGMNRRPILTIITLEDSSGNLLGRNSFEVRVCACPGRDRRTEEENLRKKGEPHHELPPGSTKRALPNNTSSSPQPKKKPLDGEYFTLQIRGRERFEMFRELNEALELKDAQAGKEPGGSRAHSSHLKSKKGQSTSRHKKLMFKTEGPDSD

Cc1cc(NC(=O)C(=O)O)cc(C)c1Oc1ccc(O)c2c1CCC2
AC50 [1]: 526 nM (active)
outcome [2]: inactive
outcome [3]: inactive
outcome [4]: inactive
outcome [5]: inactive
outcome [6]: inactive
outcome [7]: inactive
outcome [8]: inactive
outcome [9]: inactive
outcome [10]: inactive
outcome [11]: inactive
outcome [12]: inactive
outcome [13]: inactive
outcome [14]: inactive

CC1(C)CC(N=C=O)CC(C)(CN=C=O)C1 (configuration not stated)
outcome [1]: inactive
outcome [2]: inactive
outcome [3]: inactive
outcome [4]: inactive
outcome [5]: inactive
outcome [6]: inactive
outcome [7]: inactive
outcome [8]: inactive
outcome [9]: inactive
outcome [10]: inactive
outcome [15]: inactive
outcome [11]: inactive
outcome [16]: inactive
outcome [12]: inactive
outcome [17]: inactive
outcome [13]: inactive
outcome [18]: inactive
outcome [14]: inactive

COc1cc(C=O)ccc1O
outcome [1]: inactive
outcome [2]: inactive
outcome [3]: inactive
outcome [4]: inactive
outcome [5]: inactive
outcome [6]: inactive
outcome [7]: inactive
outcome [8]: inactive
outcome [9]: inactive
outcome [10]: inactive
outcome [15]: inactive
outcome [19]: inactive
outcome [11]: inactive
outcome [16]: inactive
outcome [12]: inactive
outcome [17]: inactive
outcome [13]: inactive
outcome [18]: inactive
outcome [14]: inactive

O=C(OCCCCCOC(=O)c1ccccc1)c1ccccc1
outcome [1]: inactive
AC50 [2]: 1.28 µM (active)
AC50 [3]: 3 µM (active)
outcome [4]: inactive
AC50 [5]: 1.99 µM (active)
outcome [6]: inactive
AC50 [7]: 1.07 µM (active)
outcome [8]: inactive
AC50 [9]: 0.761 µM (active)
outcome [10]: inactive
outcome [15]: inactive
outcome [11]: inactive
outcome [16]: inactive
outcome [12]: inactive
outcome [17]: inactive
outcome [13]: inactive
outcome [18]: inactive
outcome [14]: inactive

CCCCCC(=O)O
outcome [1]: inactive
outcome [2]: inactive
outcome [3]: inactive
outcome [4]: inactive
outcome [6]: inactive
outcome [20]: inactive
outcome [7]: inactive
outcome [8]: inactive
outcome [9]: inactive
outcome [10]: inactive
outcome [15]: inactive
outcome [19]: inactive
outcome [11]: inactive
outcome [16]: inactive
outcome [12]: inactive
outcome [17]: inactive
outcome [13]: inactive
outcome [14]: inactive

CC1(C)NC(=O)NC1=O
outcome [1]: inactive
outcome [2]: inactive
outcome [3]: inactive
outcome [4]: inactive
outcome [5]: inactive
outcome [6]: inactive
outcome [7]: inactive
outcome [8]: inactive
outcome [9]: inactive
outcome [10]: inactive
outcome [15]: inactive
outcome [19]: inactive
outcome [11]: inactive
outcome [16]: inactive
outcome [12]: inactive
outcome [17]: inactive
outcome [13]: inactive
outcome [14]: inactive

Oc1ccc2ccccc2c1N=Nc1ccccc1
AC50 [1]: 4890 nM (active)
outcome [2]: inactive
outcome [3]: inactive
AC50 [4]: 10.1 µM (active)
outcome [5]: inactive
AC50 [6]: 2.19 µM (active)
AC50 [7]: 0.811 µM (active)
outcome [8]: inactive
AC50 [9]: 7.84 µM (active)
outcome [15]: inactive
outcome [19]: inactive
outcome [11]: inactive
outcome [16]: inactive
outcome [12]: inactive
outcome [13]: inactive
outcome [18]: inactive
outcome [14]: inactive
